# Test results from PubChem BioAssay (NCATS).
# Results filed as inconclusive are left out. A call without a number means that no potency is given here. The source made the active and inactive calls. Unless noted, calls follow the shape of the dose curve; as a rule, active = well fitted curve in the direction sought with a large enough effect; inconclusive = small, poorly fitted or top-dose-only effect, or another doubt; inactive = no such curve, though single readings can be large; an effect the other way counts as inactive or inconclusive.
# Key:
# [1] = biological target: Calcium and integrin-binding protein 1 (Homo sapiens) (UniProt Q99828); experiment: Primary qHTS for Identification of Calcium Integrin Binding Protein 1 (CIB1) Competitor (AID 1508620);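 also: GST tagged CIB1 binding a fluorescein labelled alphaIIb integrin peptide tracer; top concentration of the series differs between compounds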
# Calcium and integrin-binding protein 1 (Homo sapiens), sequence (Q99828 whole entry, looked up): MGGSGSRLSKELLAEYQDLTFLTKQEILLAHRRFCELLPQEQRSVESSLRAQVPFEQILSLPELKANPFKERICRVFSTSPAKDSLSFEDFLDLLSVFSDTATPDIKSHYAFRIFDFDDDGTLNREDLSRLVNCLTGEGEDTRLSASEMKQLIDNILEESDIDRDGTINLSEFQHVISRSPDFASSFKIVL
# In short: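 Fluorescence polarization competition: CIB1-GST (1 uM final) preincubated with compound 15 min at room temperature, then FITC-labeled alphaIIb peptide (100 nM final) added for another 15 min. Polarization read at Ex 480/Em 540.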
# [2] = biological target: Lysosomal acid glucosylceramidase (Homo sapiens) (UniProt P04062); experiment: Glucocerebrosidase-p2 (AID 348; in the data active = potency below about 10 µM; also: potency is read from the fitted curve at half-maximal effect); conditions: purified GBA, blue fluorogenic substrate, 40 min
# Lysosomal acid glucosylceramidase (Homo sapiens), sequence (P04062 whole entry, looked up): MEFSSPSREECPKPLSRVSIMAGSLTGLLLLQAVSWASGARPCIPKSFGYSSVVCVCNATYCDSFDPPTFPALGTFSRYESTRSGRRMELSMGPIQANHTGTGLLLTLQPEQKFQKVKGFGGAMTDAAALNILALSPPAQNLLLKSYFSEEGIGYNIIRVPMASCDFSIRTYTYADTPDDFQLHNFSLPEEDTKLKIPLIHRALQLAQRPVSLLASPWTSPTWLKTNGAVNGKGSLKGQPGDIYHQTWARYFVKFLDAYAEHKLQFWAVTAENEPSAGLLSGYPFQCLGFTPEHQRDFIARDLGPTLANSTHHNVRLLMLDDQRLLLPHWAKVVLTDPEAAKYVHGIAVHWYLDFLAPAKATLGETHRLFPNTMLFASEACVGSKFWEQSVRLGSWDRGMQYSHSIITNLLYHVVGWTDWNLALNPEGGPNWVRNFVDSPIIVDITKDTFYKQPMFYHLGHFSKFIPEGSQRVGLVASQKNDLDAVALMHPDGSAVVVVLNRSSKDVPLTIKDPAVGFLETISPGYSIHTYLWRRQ
# In short: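 Compounds titrated from 0.6 nM upwards against 0.2 nM enzyme in pH 5.9 citric acid/KH2PO4, taurocholate, tween-20; blue fluorogenic substrate 80 uM, 40 min room temperature, stopped and read Ex 365/Em 440 for AC50.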
# [3] = AP1 Signaling Pathway (AID 357; active = well fitted curve in either direction with a large enough effect, not every such curve was filed as active;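 also: ME-180 reporter cells stimulated with EGF at its EC50 level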); conditions: ME-180 AP-1-bla reporter, EGF-induced, beta-lactamase ratio, 5 h; at 7.69 µM (top of the series) unless noted
# In short: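 In this screen, ME-180 cells in Opti-MEM with 0.5% dialyzed FBS received EC50 EGF and compound titrations for 5 h. AP-1 reporter beta-lactamase was detected via CCF4 ratio, giving AC50 for positive and negative modulators.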
# [4] = biological target: Cytochrome P450 1A2 (Homo sapiens) (UniProt P05177); experiment: p450-cyp1a2 (AID 410; calls by dose curve; also: potency is read from the fitted curve at half-maximal effect)
# Cytochrome P450 1A2 (Homo sapiens), sequence (P05177 whole entry, looked up): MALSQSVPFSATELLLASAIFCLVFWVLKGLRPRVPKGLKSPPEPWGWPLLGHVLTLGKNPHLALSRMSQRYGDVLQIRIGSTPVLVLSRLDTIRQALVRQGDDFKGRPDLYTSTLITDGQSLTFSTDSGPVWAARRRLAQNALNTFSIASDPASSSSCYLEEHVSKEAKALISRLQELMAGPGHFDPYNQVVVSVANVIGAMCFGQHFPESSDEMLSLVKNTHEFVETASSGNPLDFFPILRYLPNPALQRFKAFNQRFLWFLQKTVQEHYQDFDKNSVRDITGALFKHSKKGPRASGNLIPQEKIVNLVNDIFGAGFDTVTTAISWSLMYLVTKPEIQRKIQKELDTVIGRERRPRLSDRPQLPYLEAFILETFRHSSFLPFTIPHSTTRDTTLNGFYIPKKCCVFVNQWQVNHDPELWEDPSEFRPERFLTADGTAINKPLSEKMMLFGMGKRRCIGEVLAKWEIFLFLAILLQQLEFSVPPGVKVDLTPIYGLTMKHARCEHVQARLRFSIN
# In short: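 20nM CYP1A2 with 100uM Luciferin-ME (at Km) in 100mM KPO4; compound preincubated 10 min, NADPH regeneration added, 60 min at room temperature. Luciferin quantified by luminescence after detection reagent; normalized to 57 uM furafylline.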
# [5] = NFAT Signaling Pathway (AID 444; active = well fitted curve in either direction with a large enough effect, not every such curve was filed as active;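 also: carbachol stimulus at about its EC50 of 1 µM final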); conditions: Jurkat NFAT-bla M1, carbachol, beta-lactamase ratio, 5 h; at 7.69 µM (top of the series) unless noted
# In short: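 Jurkat cells carrying an NFAT-driven β-lactamase reporter and co-transfected muscarinic M1 receptor were treated with compound plus carbachol (1 uM final, an EC50 level) for 5 h at 37 °C. CCF4 loading followed for 1 h at RT; 460/530 nm ratio gave %activity.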
# [6] = Stat Signaling Pathway (AID 446; active = well fitted curve in either direction with a large enough effect, not every such curve was filed as active;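 also: ME-180 cervical cancer cells given 40 pM IL-6 alongside compound; SIE-controlled beta-lactamase reporter measured as 460/530 nm FRET emission ratio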); conditions: ME-180 SIE beta-lactamase reporter, IL-6 stimulated, 5 h; at 7.69 µM (top of the series) unless noted
# In short: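 ME-180 SIE-bla cells; overnight plating; cpd + IL-6 40 pM, 5 h, 37 C; LiveBLAzer 2.5 h RT; 460/530 nm emission ratio. Normalized to 300 pM IL-6 and 125 nM JAK inhibitor controls.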
# [7] = biological target: Glucocorticoid receptor (Homo sapiens) (UniProt P04150); experiment: GR-GFP Redistribution (AID 450;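 active = compounds whose dose series gives a full or clear partial fitted curve of increased nuclear translocation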; also: potency is read from the fitted curve at half-maximal effect); conditions: U2OS GR-GFP nuclear translocation, laser cytometry, 2 h
# Glucocorticoid receptor (Homo sapiens), sequence (P04150 whole entry, looked up, the tested form may be a part): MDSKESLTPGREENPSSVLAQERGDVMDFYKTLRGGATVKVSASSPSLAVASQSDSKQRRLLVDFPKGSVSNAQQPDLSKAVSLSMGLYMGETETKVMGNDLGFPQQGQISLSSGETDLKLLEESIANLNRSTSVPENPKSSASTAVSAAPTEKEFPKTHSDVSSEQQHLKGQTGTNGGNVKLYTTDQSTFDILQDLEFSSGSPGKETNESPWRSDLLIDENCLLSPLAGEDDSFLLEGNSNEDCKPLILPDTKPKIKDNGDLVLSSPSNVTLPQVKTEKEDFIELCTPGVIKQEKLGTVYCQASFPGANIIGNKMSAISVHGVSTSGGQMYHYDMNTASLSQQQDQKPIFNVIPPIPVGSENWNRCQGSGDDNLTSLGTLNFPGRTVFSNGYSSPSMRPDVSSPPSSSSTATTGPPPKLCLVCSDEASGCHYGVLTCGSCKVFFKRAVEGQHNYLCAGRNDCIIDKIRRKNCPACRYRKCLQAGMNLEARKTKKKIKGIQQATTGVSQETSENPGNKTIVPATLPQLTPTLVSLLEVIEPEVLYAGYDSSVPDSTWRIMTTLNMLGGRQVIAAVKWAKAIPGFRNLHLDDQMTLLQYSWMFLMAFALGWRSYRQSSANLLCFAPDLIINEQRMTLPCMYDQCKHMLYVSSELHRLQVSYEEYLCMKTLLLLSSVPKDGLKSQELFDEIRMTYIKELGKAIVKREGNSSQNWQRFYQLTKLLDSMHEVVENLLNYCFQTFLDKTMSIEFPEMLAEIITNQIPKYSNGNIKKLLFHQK
# [8] = biological target: Glucocorticoid receptor (Homo sapiens) (UniProt P04150); experiment: GR-EFC Redistribution (AID 451; calls by dose curve; also: potency is read from the fitted curve at half-maximal effect); conditions: CHO-K1 GR-EFC translocation, beta-gal luminescence, 2 h
# In short: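 CHO-K1 cells stably expressing nuclear-localized β-gal enzyme acceptor and GR fused C-terminally to the enzyme donor fragment; ligand-driven nuclear translocation restores β-gal by complementation. Compounds titrated up to 46 uM final, 2 h at 37 °C; luminescence read.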
# [9] = biological target: Mitogen-activated protein kinase 10 (Mus musculus) (UniProt Q61831); experiment: JNK3 AlphaScreen Assay (AID 530; active = well fitted curve in either direction with a large enough effect, not every such curve was filed as active;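 also: kinase came from lysate of stimulated human HepG2 cells; signal reports phosphorylation of biotinylated GST-cJun 1-79 at Ser73 with 10 µM ATP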)
# In short: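 Inhibitors reduce antibody binding to phosphorylated biotin-cJun, lowering AlphaScreen luminescence. Lysates from HepG2 cells pre-activated by IL-1beta plus TNF-alpha supplied JNK3; compounds were titrated.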
# [10] = biological target: 3',5'-cyclic-AMP phosphodiesterase 4B (Homo sapiens) (UniProt Q07343); experiment: qHTS Assay for Inhibitors of PDE-IV (AID 607; active = well fitted activation curve with a large enough effect in the main read-out, with a control signal flat, not every such curve was filed as active)
# In short: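 ACTOne HEK293 cells carry a modified cAMP-gated CNG channel and express endogenous PDE4; plated 1000 cells/well, compounds up to 22.9 uM final. Membrane-potential dye fluorescence (ex 535/em 590) was read; parental cells received 10 uM forskolin + 100 uM RO 20-1724.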
# [11] = biological target: Cytochrome P450 2D6 (Homo sapiens) (UniProt P10635); experiment: qHTS Assay for Inhibitors and Substrates of Cytochrome P450 2D6 (AID 891); also: potency is read from the fitted curve at half-maximal effect; nearly all actives have a fitted effect of over 60% in size
# In short: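 Human CYP2D6 (5 nM) with 30 uM Luciferin-ME EGE (at Km) in 100 mM KPO4, compound preincubated 10 min, then NADPH regeneration system for 60 min at room temperature. Luciferin read by luminescence; normalized to 1.43 uM quinidine.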
# [12] = Confirmation and Secondary Assay for Modulators of Hemoglobin Beta Chain Splicing at IVS2 654 locus (AID 910);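 also: per-well total GFP intensity by laser scanning cytometry after 2-day treatment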
# In short: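 HeLa cells stably carrying EGFP interrupted by mutant beta-globin IVS2-654 intron (CMV-driven) were treated with compound for 2 days at 37C; corrected splicing was scored as total peak GFP intensity per well (488 nm excitation, 500-520 nm emission).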
# [13] = Confirmation and Secondary Assay for Modulators of Hemoglobin Beta Chain Splicing at IVS2 705 locus (AID 930);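 also: HeLa cells stably expressing the EGFP-705 splicing reporter; GFP fluorescence per well restored by corrected splicing of the IVS2-705 intron in EGFP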
# In short: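 Fluorescence gain (488 nm laser, 500-520 nm PMT) reflects restored correct splicing of a mutant IVS2-705 intron inside EGFP in stably transfected HeLa cells after 2-day compound treatment.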
# [14] = qHTS Assay for Lipid Storage Modulators (AID 1519; calls by dose curve); conditions: Drosophila S3 cells, BODIPY lipid droplet/cell ratio, laser cytometry, cells loaded with oleic acid
# In short: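 Cells seeded at 5,000 per well were treated with compounds over a concentration series and loaded with oleic acid (400 uM, as added). Lipid droplet fluorescence (488 nm excitation, 500-530 nm channel) was read by laser-scanning cytometry and normalized to 20 uM Triacsin C.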
# [15] = biological target: Ubiquitin carboxyl-terminal hydrolase 1 (Homo sapiens) (UniProt O94782); experiment: Inhibitors of USP1/UAF1: Pilot qHTS (AID 504865);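 also: rhodamine fluorescence freed from ubiquitin-rhodamine substrate followed over time; top concentration of the series differs between compounds; nearly all actives have a fitted effect of over 35% in size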
# Ubiquitin carboxyl-terminal hydrolase 1 (Homo sapiens), sequence (O94782 whole entry, looked up): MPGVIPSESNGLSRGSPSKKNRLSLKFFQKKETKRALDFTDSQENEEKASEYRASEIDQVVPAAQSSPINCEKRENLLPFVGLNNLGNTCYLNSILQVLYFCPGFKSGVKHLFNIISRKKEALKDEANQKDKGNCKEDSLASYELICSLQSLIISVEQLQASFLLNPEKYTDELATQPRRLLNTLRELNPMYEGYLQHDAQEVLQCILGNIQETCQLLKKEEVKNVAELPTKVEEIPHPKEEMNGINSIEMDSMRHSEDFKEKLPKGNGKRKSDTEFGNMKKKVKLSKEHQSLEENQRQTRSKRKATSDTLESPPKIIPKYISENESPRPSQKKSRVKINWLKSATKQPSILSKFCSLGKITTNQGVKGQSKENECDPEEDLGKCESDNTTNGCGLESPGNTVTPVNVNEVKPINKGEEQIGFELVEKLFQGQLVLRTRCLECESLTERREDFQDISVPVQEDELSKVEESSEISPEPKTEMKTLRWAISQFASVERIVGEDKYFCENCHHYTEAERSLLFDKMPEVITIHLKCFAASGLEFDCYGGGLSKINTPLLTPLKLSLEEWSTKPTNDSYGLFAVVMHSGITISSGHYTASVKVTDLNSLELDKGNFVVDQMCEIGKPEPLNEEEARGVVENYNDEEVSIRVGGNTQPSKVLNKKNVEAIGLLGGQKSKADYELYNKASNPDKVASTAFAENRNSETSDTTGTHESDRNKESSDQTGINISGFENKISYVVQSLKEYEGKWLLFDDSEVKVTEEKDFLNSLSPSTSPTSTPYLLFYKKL
# In short: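 In 50mM HEPES pH 7.8 containing 0.5mM EDTA, 1mM TCEP, 0.1 mg/ml BSA and 0.01% Tween-20, 1nM USP1/UAF1 is exposed to compound for 15 min, then Ub-Rho (150nM final) is added and fluorescence is read over time.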
# [16] = Primary qHTS for small molecule stabilizers of the endoplasmic reticulum resident proteome: Secreted ER Calcium Modulated Protein (SERCaMP) assay (AID 1508630)
# In short: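 GLuc-SERCaMP-expressing SH-SY5Y cells, pretreated 16 h with compound, are challenged with thapsigargin to empty ER calcium stores; after 4 h, coelenterazine is added directly to the medium and luminescence is imaged.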
# [17] = biological target: Glutathione peroxidase 1 (Homo sapiens) (UniProt P07203); experiment: Primary qHTS Assay for Inhibitors of Recombinant Selenoprotein Glutathione Peroxidase 1 (GPX1) (AID 1845191); also: nearly all actives have a fitted effect of over 65% in size
# Glutathione peroxidase 1 (Homo sapiens), sequence (P07203 whole entry, looked up): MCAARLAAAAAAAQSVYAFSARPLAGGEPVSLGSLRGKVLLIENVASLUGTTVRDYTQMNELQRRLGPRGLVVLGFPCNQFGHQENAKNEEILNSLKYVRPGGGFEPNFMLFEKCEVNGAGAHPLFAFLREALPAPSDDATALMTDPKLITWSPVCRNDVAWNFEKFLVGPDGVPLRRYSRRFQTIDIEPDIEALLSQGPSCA
# In short: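 Recombinant GPX1 (10 nM final) was preincubated with compound for 30 min at room temperature, then reacted with 1 mM GSH, 0.5 mM CHP, 0.5 mM NADPH and 100 nM glutathione reductase; NADPH fluorescence (340/450 nm) was read at 0 and 15 min.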
# [18] = biological target: Cytochrome P450 3A4 (Homo sapiens) (UniProt P08684); experiment: qHTS Assay for Activators of Cytochrome P450 3A4 (AID 885); also: nearly all actives have a fitted effect of over 65% in size
# In short: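 20nM CYP3A4 + 25uM Luciferin-PPXE (=KM), 200mM KPO4; cpd 10 min RT; NADPH regen, 60 min RT; stop w/ detection buffer, 20 min; luminescence. Normalized to 57 uM ketoconazole.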
# [19] = biological target: Dual specificity protein kinase CLK4 (Homo sapiens) (UniProt Q9HAZ1); experiment: qHTS Assay for Inhibitors of CDC-like Kinase 4 (ADP-Glo Assay) (AID 1771); also: potency is read from the fitted curve at half-maximal effect; nearly all actives have a fitted effect of over 70% in size
# In short: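 25 nM Clk4 with 100 uM RS repeat peptide and 1 uM ATP (final) in buffer with 2 mM MgCl2, 0.5 mM EGTA, 2.5 mM DTT, 0.01% Triton X-100; 1 h at room temperature; ADP-Glo luminescence for ADP formed.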
# [20] = biological target: Dual specificity protein kinase CLK4 (Homo sapiens) (UniProt Q9HAZ1); experiment: qHTS Assay for Inhibitors of CDC-like Kinase 4 (ADP-FP Assay) (AID 1795); also: potency is read from the fitted curve at half-maximal effect; nearly all actives have a fitted effect of over 60% in size
# In short: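 Clk4 6.25 nM; RS peptide 100 uM; ATP 1 uM; 25 mM Tris pH 7.5, 10 mM MgCl2; 1 h reaction. ADP detected via antibody/orange tracer FP displacement; TG003 positive control.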
# [21] = biological target: Rap guanine nucleotide exchange factor 3 (Homo sapiens) (UniProt O95398); experiment: Confirmatory qHTS for antagonist of cAMP-regulated guanine nucleotide exchange factor 3 (EPAC1) (AID 1645880); also: nearly all actives have a fitted effect of over 55% in size
# Rap guanine nucleotide exchange factor 3 (Homo sapiens), sequence (O95398 whole entry, looked up): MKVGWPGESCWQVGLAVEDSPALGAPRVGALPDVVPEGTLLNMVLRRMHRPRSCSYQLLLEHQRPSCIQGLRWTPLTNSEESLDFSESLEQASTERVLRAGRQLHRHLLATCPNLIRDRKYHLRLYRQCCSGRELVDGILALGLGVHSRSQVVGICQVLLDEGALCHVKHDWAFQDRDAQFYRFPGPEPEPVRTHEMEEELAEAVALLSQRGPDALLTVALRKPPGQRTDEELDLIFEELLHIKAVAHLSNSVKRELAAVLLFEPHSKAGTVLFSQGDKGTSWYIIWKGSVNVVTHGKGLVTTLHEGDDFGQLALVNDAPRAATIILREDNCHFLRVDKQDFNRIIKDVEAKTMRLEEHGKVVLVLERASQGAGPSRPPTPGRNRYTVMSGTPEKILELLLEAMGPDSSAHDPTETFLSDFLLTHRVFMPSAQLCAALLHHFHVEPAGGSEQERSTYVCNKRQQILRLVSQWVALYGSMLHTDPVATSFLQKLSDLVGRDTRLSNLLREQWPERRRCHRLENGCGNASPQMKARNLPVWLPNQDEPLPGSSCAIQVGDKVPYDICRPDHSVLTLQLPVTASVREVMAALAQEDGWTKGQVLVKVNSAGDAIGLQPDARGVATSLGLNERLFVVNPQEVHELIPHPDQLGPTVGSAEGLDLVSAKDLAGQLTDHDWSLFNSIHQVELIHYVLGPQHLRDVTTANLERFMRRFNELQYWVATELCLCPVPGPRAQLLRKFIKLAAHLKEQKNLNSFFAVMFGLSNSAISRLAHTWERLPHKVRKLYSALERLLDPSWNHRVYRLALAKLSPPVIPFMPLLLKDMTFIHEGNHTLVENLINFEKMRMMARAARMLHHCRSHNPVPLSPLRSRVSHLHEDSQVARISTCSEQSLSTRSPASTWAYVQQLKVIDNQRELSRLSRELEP
# In short: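 Nucleotide exchange uses 100 nM EPAC1, 250 nM RAP1B-BODIPY-GDP and 50 uM GDP, with compounds in a concentration-titration series. After 5 min at room temperature, fluorescence (480 nm ex/540 nm em) is read every 5 min for 30 min. Data are normalized to control ATA and DMSO.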
# [22] = biological target: Rap guanine nucleotide exchange factor 3 (Homo sapiens) (UniProt O95398); experiment: Confirmatory qHTS for agonist of cAMP-regulated guanine nucleotide exchange factor 3 (EPAC1) (AID 1645881);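 also: EPAC1 catalysed release of BODIPY-GDP from Rap1B seen as fluorescence loss; nearly all actives have a fitted effect of over 75% in size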
# [23] = biological target: Rap guanine nucleotide exchange factor 4 (Homo sapiens) (UniProt Q8WZA2); experiment: Confirmatory qHTS for agonist of cAMP-regulated guanine nucleotide exchange factor 4 (EPAC2) (AID 1645884);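 also: nucleotide exchange releases bodipy-GDP from Rap1 and this lowers its fluorescence; nearly all actives have a fitted effect of over 65% in size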
# Rap guanine nucleotide exchange factor 4 (Homo sapiens), sequence (Q8WZA2 whole entry, looked up): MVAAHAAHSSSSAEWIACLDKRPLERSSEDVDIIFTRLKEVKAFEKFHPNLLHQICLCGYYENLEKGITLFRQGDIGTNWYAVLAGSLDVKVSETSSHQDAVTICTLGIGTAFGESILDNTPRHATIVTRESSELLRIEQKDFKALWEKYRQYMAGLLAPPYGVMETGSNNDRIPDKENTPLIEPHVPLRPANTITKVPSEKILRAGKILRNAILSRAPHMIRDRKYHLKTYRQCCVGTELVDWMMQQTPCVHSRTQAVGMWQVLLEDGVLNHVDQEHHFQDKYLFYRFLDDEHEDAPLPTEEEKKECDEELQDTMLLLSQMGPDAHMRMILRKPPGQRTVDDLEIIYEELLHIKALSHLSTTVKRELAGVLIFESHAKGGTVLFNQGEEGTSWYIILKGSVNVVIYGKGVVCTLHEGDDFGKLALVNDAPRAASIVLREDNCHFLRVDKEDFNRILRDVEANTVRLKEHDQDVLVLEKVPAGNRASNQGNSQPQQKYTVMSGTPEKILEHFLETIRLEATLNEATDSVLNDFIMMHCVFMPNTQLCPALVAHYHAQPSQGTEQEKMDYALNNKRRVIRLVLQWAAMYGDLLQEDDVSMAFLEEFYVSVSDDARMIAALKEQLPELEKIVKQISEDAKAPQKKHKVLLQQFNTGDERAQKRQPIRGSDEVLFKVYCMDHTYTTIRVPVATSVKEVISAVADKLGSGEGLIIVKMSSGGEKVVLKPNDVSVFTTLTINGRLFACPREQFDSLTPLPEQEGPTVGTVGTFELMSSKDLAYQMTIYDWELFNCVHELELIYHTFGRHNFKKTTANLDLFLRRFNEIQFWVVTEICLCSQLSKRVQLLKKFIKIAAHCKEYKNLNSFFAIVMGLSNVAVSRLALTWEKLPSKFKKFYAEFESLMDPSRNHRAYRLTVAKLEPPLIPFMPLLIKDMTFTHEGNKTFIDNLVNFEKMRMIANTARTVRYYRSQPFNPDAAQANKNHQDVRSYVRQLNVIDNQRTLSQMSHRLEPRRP
# [24] = biological target: Rap guanine nucleotide exchange factor 4 (Homo sapiens) (UniProt Q8WZA2); experiment: Confirmatory qHTS for antagonist of cAMP-regulated guanine nucleotide exchange factor 4 (EPAC2) (AID 1645885); also: nearly all actives have a fitted effect of over 25% in size; also: potency is read from the fitted curve at half-maximal effect
# [25] = biological target: Rap guanine nucleotide exchange factor 3 (Homo sapiens) (UniProt O95398); experiment: Counterscreen qHTS for antagonist of cAMP-regulated guanine nucleotide exchange factor 3 (EPAC1) (AID 1645888);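 also: fluorescence loss as bound BODIPY-GDP is released from Rap1B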
# In short: (§1)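 Measured: fluorescence of BODIPY-GDP bound to Rap1B, which falls as exchange proceeds. Conditions include 50 uM competing GDP, 5 and 30 min reads, and a later cAMP challenge for antagonist detection.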
# [26] = biological target: Rap guanine nucleotide exchange factor 3 (Homo sapiens) (UniProt O95398); experiment: Counterscreen qHTS for agonist of cAMP-regulated guanine nucleotide exchange factor 3 (EPAC1) (AID 1645889); also: nearly all actives have a fitted effect of over 40% in size
# In short: as §1
# [27] = qHTS for Inhibitors of Ubiquitin-specific Protease USP2a Using CHOP2 as the Reporter: K633 Counterscreen (AID 652168)
# In short: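 Cell-free interference counterscreen without USP2a: compounds pinned into enzyme-free buffer (20 mM Tris pH 8, 2 mM beta-mercaptoethanol, 0.05% Chaps), then DiUb K48-4IQF substrate added (100 nM stock); fluorescence read kinetically, Ex 525/Em 598.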
# [28] = qHTS for Inhibitors of Ubiquitin-specific Protease USP2a Using CHOP2 as the Reporter: Cytotox Assay (AID 652170); also: nearly all actives have a fitted effect of over 70% in size
# In short: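 HCT116 human colon cancer cells, 600 per well in DMEM with 10% FBS, exposed to compounds for 72 hr at 37 deg C. ATP measured by CellTiter-Glo luminescence, normalized to DMSO cells and no-cell background.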
# [29] = biological target: Lysosomal alpha-glucosidase (Homo sapiens) (UniProt P10253); experiment: Confirmation of Inhibitors and Activators of Purified Human alpha-Glucosidase (AID 2115; active = well fitted curve in either direction with a large enough effect)
# In short: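 Purified human enzyme (4 nM) with 4-methylumbelliferyl-alpha-D-glucopyranoside (400 uM), compounds up to 77 uM, in citrate/phosphate buffer pH 5.0 with 0.005% Tween-20. After 20 min at RT, stopped at pH 10; fluorescence ex 365/em 440 nm; AC50 from Hill fits.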
structure (smiles),measurement,setting,value
COc1ccc(C2c3c(n(Cc4ccccc4)cnc3=N)Oc3ccc4ccccc4c32)cc1OC (stereo not drawn),Potency,[1],inactive
c1nc(N2CCNCC2)c2cc(-c3ccc4c(c3)OCO4)ccc2n1,Potency,[2],> 11.4 µM (inactive)
same,"activity change, negative = inhibition",[3],-9.83% (inactive)
same,Potency,[4],2 µM (active)
same,"activity change, negative = inhibition",[5],-0.53% (inactive)
same,"activity, negative = inhibition",[6],1.4% (inactive)
same,Potency,[7],> 46 µM (inactive)
same,Potency,[8],> 46 µM (inactive)
same,outcome,[9],inactive
same,Potency,[10],inactive
same,Potency,[11],2.51 µM (active)
same,outcome,[12],inactive
same,outcome,[13],inactive
same,"activity change, negative = inhibition",[14]; at 57.5 µM (top of the series),13.1% (inactive)
same,max response,[14]; measured here: cell count channel max response,9.51%
same,max response,[14]; measured here: lipid channel max response,19.9%
same,Potency,[15],inactive
same,Potency,[1],inactive
same,Potency,[16],inactive
CC(C)(C)n1nc(Cc2cccc([N+](=O)[O-])c2)c2c(N)ncnc21,Potency,[1],inactive
same,Potency,[17],inactive
c1cncc(CNc2ccnc(-c3ccc4c(c3)OCO4)n2)c1,Potency,[2],> 11.4 µM (inactive)
same,"activity change, negative = inhibition",[3],-20.8% (inactive)
same,Potency,[4],0.126 µM (active)
same,"activity change, negative = inhibition",[5],16% (inactive)
same,"activity, negative = inhibition",[6],-10.6% (inactive)
same,Potency,[7],> 46 µM (inactive)
same,Potency,[8],> 46 µM (inactive)
same,Potency,[18],inactive
same,Potency,[19],0.1 µM (active)
same,Potency,[20],0.0447 µM (active)
same,Potency,[15],inactive
same,Potency,[1],inactive
same,Potency,[16],inactive
CCN(CC)C(=O)CC(c1ccc2c(c1)OCO2)c1c(O)cc(OC)cc1OC (stereo not drawn),Potency,[1],inactive
same,Potency,[21],inactive
same,outcome,[22],inactive
same,outcome,[23],inactive
same,Potency,[24],inactive
same,outcome,[25],inactive
O=C1CCCC2=C1C(c1ccccc1I)N=C(Nc1nc3ccccc3o1)N2 (stereo not drawn),Potency,[1],inactive
same,Potency,[17],inactive
CCC(=O)NC(c1ccco1)c1cc(Cl)c2ccccc2c1O (stereo not drawn),Potency,[1],inactive
same,outcome,[22],inactive
same,outcome,[23],inactive
same,Potency,[24],53.6 µM (active)
same,outcome,[25],inactive
same,outcome,[26],inactive
O=C(CCc1ccccc1)Nc1ccc(S(=O)(=O)Nc2nccs2)cc1,outcome,[27],inactive
same,Potency,[28],inactive
same,Potency,[1],inactive
same,Potency,[21],inactive
same,outcome,[22],inactive
same,activation,[23],9.99% [at 17.1 µM] (inactive)
same,"activity change, negative = inhibition",[24],1.51% [at 12.7 µM] (inactive)
same,activation,[26],9.8% [at 30.8 µM] (inactive)
CC(=O)c1ccc(N2CCN(S(=O)(=O)c3ccc4c(c3)oc(=O)n4C)CC2)cc1,Potency,[29],inactive
same,Potency,[1],inactive
